# Source: PubChem (National Center for Advancing Translational Sciences (NCATS))
# Rows were chosen to be rich in hits. Some 2.9% of all compounds tested hit in one or more screens of this group.
# GLP1R ag: qHTS of GLP-1 Receptor Agonists | Glucagon-like peptide 1 receptor (Homo sapiens), P43220 | HEK293 GLP-1R CRE-luciferase, luminescence, 4-6 h; cells express a hypersensitive GLP-1R form | Potency, µM (titrated, usually from 45.6 µM), hits mostly activators | actives 0.007% (n = 380,000)
# Target sequence (P43220 whole entry, looked up): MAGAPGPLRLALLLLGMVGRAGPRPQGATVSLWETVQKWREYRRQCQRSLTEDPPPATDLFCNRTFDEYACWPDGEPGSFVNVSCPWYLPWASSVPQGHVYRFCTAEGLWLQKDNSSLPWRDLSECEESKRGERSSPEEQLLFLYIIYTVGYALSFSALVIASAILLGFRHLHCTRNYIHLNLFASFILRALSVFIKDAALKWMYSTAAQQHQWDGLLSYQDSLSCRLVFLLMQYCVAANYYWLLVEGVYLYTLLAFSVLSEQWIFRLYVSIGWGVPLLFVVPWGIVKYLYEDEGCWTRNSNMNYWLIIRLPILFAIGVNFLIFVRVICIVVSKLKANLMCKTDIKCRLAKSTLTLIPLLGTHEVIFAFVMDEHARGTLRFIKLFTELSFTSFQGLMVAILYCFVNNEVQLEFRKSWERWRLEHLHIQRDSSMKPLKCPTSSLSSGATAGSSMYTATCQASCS
# ClpP mod: qHTS Assay for Activators of ClpP; ATP-dependent Clp protease proteolytic subunit (Bacillus subtilis (strain 168)), P80244; purified B. subtilis ClpP, FRET peptide cleavage, 20 min; Potency, µM (top dose mostly 57.5 µM); actives 1.9% (n = 340,000); AID 651965, 2013; active = well fitted falling curve with a large enough effect; inconclusive = small, poorly fitted or top-dose-only effect; inactive = no such curve, though single readings can be large or run the other way; note: the source files actives as falling curves though it sought activators and does not explain the sign; nearly all actives have a fitted effect of over 65% in size
# Target sequence (P80244 whole entry, looked up): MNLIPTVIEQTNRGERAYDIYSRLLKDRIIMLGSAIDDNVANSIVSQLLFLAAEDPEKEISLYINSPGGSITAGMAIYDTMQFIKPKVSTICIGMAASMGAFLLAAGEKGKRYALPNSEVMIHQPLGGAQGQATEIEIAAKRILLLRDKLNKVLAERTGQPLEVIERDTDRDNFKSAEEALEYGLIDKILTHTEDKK
#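 Buffer: 100 mM Tris/HCl pH8, 100 mM KCl, 0.05% low protease BSA, 2.5% glycerol, 0.01% Tween-20. ClpP 10 microg/mL final; 20 min RT; delta FRET normalized to ADEP and DMSO controls.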
# p53 reactivator: qHTS assay for re-activators of p53 using a Luc reporter | H1299 p53-A138V BP100-luciferase reporter, luminescence, 24 h | actives 0.063% (n = 320,000) | Potency, µM (top dose mostly 92.2 µM), usual class: activators; note: nearly all actives have a fitted effect of over 45% in size
#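 p53-null H1299 cells stably carrying temperature-sensitive p53-A138V and a BP100-luciferase reporter were pinned with compounds (4-point, 1:5 series) and held 24 hrs at 37 deg C. Luminescence was read 10 min after detection reagent.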
# GLP-1R inv ag: qHTS of GLP-1 Receptor Inverse Agonists (Inhibition Mode); Potency, µM (series often up to 38.3 µM), usual class: inhibitors; actives 1.6% (n = 410,000); HEK293 GLP-1R CRE-luciferase, luminescence, 24 h; GLP-1R form is constitutively active; AID 624417, 2012; note: nearly all actives have a fitted effect of over 55% in size
#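 Assay principle: reduced luminescence from a cAMP-responsive reporter in HEK293 cells co-expressing a constitutively active GLP-1R. Conditions: 24 hr compound incubation, 37 deg C, 5% CO2.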
# LDHA block: qHTS assay for inhibitors of human lactate dehydrogenase. purified LDHA, NADH/diaphorase-resazurin fluorescence; hits give low values. activity change, % (values are at about 110 or 230 µM). actives 0.15% (n = 480,000). AID 1347041, 2019; in the data active = activity change below about -30%; inconclusive = mostly about -25% to -30%
#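 Human LDH5 at 2 nM final in Tris HCl pH 7.4 with 0.06 mM NADH and 0.2 mM pyruvate, reacted 5 minutes at room temperature. Remaining NADH coupled via diaphorase/resazurin; resorufin fluorescence read at 0 and 20 minutes, normalized to enzyme-free and DMSO wells.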
# HEK293 tox: qHTS of GLP-1 Receptor Inverse Agonists: Cytotox Screen; HEK293 cAMP-luciferase reporter cells, luminescence, 24 h; Potency, µM (titrated, usually from 38.3 µM), hits mostly inhibitors; actives 0.13% (n = 410,000); AID 624418, 2012;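 note: loss of luciferase light is scored as toxicity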
#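 Quantitative HTS format, 1536 wells, 200 cells/uL seeded. Compounds: 23 nL, 24 h, 37 °C. Detection: luciferase reagent, luminescence at 12 min RT; decreased signal taken as cytotoxic.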
# Hits are given with their value; - = inactive; ? = inconclusive; . = no result shown; [ ] = dose if it differs, or a comment. Unless noted, calls come from the whole dose curve; as a rule, active = well fitted curve in the direction sought with a large enough effect; inconclusive = small, poorly fitted or top-dose-only effect, or another doubt; inactive = no such curve, though single readings can be large; an effect the other way counts as inactive or inconclusive.
SMILES,GLP1R ag,ClpP mod,p53 reactivator,GLP-1R inv ag,LDHA block,HEK293 tox
CCCNC(=O)C(Cc1ccccc1C)NC(=O)c1ccc(C#N)cc1 (configuration not stated),-,-,-,-,-,2.51µM
COc1ccccc1C1c2[nH]c3ccccc3c2C[C@H]2C(=O)N(C3CCN(Cc4ccccc4)CC3)CC(=O)N12 (some centres not stated),-,-,-,5.6µM,-,-
CN(c1ccccc1)S(=O)(=O)c1cc(C(=O)N2CCN(c3ccccn3)CC2)ccc1Cl,-,-,-,12.6µM,-,-
COc1ccc(S(=O)(=O)N(C(=O)c2ccncc2)c2ccc3oc(C)c(C(C)=O)c3c2)cc1,.,-,.,3.16µM,-,-
CC(C)CCNC(=S)Nc1ccc([N+](=O)[O-])cc1,-,-,?,11.2µM,-,?
COc1ccccc1CN(Cc1cc2cc3c(cc2[nH]c1=O)OCCO3)Cc1nnnn1Cc1ccco1,-,28.2µM,-,-,-,-
Cc1ccc(C2NC(=S)NC3=C2CCc2ccccc23)cc1 (configuration not stated),.,.,.,.,-,.
CCCCN(c1ccccc1)S(=O)(=O)c1cccc(C(=O)Nc2c(C)n(C)n(-c3ccccc3)c2=O)c1,-,-,.,11µM,-,-
CCOC(=O)c1sc(NC(=S)NC(=O)C2CCCC2)cc1C,-,-,-,?,-,-
CCOC(=O)N1C(=O)c2cc(OC)ccc2S1(=O)=O,-,-,-,-,-,-
O=c1[nH]c2cc3c(cc2cc1CN(Cc1cccs1)Cc1nnnn1Cc1ccco1)OCCO3,-,?,-,-,-,-
O=C(NCc1ccc(Cl)cc1)c1ccc(CSCc2cccc(Cl)c2)o1,.,-,.,?,-,-
O=S(CC(O)COCc1ccc(Cl)cc1)c1ccccn1 (configuration not stated),-,-,-,-,-,-
CC(=O)CCc1ccc(OCC(=O)Nc2cccc(S(=O)(=O)N(C)c3ccccc3)c2)cc1,-,-,-,11µM,-,-
O=c1cc(N2CCCCC2)c(-c2ccccc2)nn1Cc1ccc(F)cc1,-,-,-,2µM,-,-
O=C(COc1ccc(-c2ccccc2)cc1)NNC(=O)Nc1ccc(F)cc1F,-,32µM,-,-,-,-
CN(c1ccccc1)S(=O)(=O)c1cccc(NC(=O)c2ccc(=O)[nH]c2)c1,-,-,-,-,-,-
Cc1cccc(NC(=S)NC(=O)C2CC2)c1,.,.,25µM,.,.,.
CCC(=O)N(CCc1ccccc1)Cc1cc2cc3c(cc2[nH]c1=O)OCO3,-,14µM,-,-,-,-
CCOc1ccc(CNC(=O)c2ccc3c(c2)c(C)c(C)n3Cc2ccc(Cl)cc2)cc1,.,16µM,.,?,-,-
CC(Sc1nc(CN2CCOCC2)nc2ccccc12)C(=O)NC1CC1 (configuration not stated),.,.,.,.,-,.
COc1cccc(-c2cc3nc(NCCCN(C)C)n(C)c(=O)c3s2)c1,-,-,.,-,-,-
Cc1ccc(S(=O)(=O)N2CCC(=O)N([C@H](COCc3cccc(Cl)c3)C(C)C)CC2)cc1,-,-,.,-,-,-
O=C(CNc1ccc(F)cc1)N/N=C1\CCc2ccccc21,-,.,-,-,-,-
CCOC(=O)C(=CNNc1cccc(Cl)c1)C(=O)OCC,-,-,-,5µM,-,-
SMILES,GLP1R ag,ClpP mod,p53 reactivator,GLP-1R inv ag,LDHA block,HEK293 tox
C=CCNC(=O)c1sc(=S)n(-c2ccc(C(=O)OCC)cc2)c1N,-,-,-,-,-,-
CCOc1ccc(NC(=O)CN(C)C(=O)c2cn(-c3ccc(F)cc3)nc2-c2cccc(OC)c2)cc1OCC,-,-,-,4.5µM,-,-
Oc1cccc(-c2nc(-c3cccs3)c(-c3cccs3)[nH]2)c1,.,25µM,.,?,-,-
CCC(C)[C@H](NC(=O)Nc1cccc(Cl)c1)C(=O)O (some centres not stated),-,-,-,-,-,-
CN(c1ccccc1)S(=O)(=O)c1cccc(NC(=O)CSc2nncn2C)c1,-,-,-,-,-,-
N#Cc1nc(Cc2ccccc2)oc1N1CCCC1,-,.,-,-,-,-
CCc1ccccc1NC(=O)/C(=C/c1ccco1)c1ccccc1,-,-,-,7.1µM,-,-
CN(C)c1ccc(-c2nnn(Cc3ccccc3Br)n2)cc1,-,28.2µM,-,-,-,-
Cn1c2cc(S(C)=O)sc2c2cnn(Cc3ccccc3F)c(=O)c21 (configuration not stated),.,.,.,.,-,.
COc1ccccc1Oc1c(C)oc2cc(O)ccc2c1=O,.,.,.,.,-,.
O=C(NCCN1CCC(n2c(=O)[nH]c3ccccc32)CC1)N1c2ccccc2Sc2ccccc21,-,-,.,?,-,-
N=c1c2c(ncn1Cc1ccco1)Oc1c(ccc3ccccc13)C2c1ccccc1 (configuration not stated),-,-,-,4µM,-,?
CCN(CC)c1cc2c(cc1F)c(=O)c(S(=O)(=O)c1ccccc1)cn2Cc1ccccc1,.,22µM,.,-,-,-
COc1ccc(-c2nc(CC(=O)O)cs2)cc1OC,.,.,-,.,.,.
CC1(C(=O)NCc2cccc3ccccc23)CCN1Cc1ccccc1OC(F)F (configuration not stated),-,-,.,13µM,-,-
N#Cc1ccc(S(=O)(=O)NCC(=O)OCC(=O)N2CCCC2=O)cc1,-,14µM,-,-,-,-
O=C(NCC(=O)N1CCN(c2ncccn2)CC1)c1ccc(F)cc1,-,14µM,?,-,-,-
COc1ccc(/C=N/n2c(C)nc3ccccc3c2=O)cc1,-,.,-,-,-,-
Cn1nc(C(=O)OCC(=O)Nc2cccc(S(=O)(=O)N3CCCC3)c2)c2ccccc2c1=O,-,-,-,-,-,-
Cc1ccc(S(=O)(=O)N(CC(=O)N2CCc3ccccc3C2)c2ccc(C)c(C)c2)cc1,.,-,.,11.2µM,-,-
